Results: PubChem BioAssay (NCI)
This is part of a sample that, as a whole, favours compounds with a hit. Of some 83,000 tested, about 20% had one in any assay.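 Testing used 96-well plates and a 48-hour single-concentration exposure. Example: -40 means 40% of the starting cells died.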 Unmarked numbers belong to inactive results. The source made the active and inactive calls. The calls were made as follows: active = growth percent below 10; inactive = the rest.

Tested on: U251 CNS
Assay: NCI-60 one-dose screen, 48 h (100 = growth as untreated, 0 = no growth, -100 = all killed)
Settings: 10 µM unless noted

Compound | growth
CCOC(=O)c1c(Nc2ccccc2)nn2c(N)c(C#N)c(-c3ccccc3)nc12 | 74.6%
COC(=O)c1ccc(NC(=S)N2CCc3ccc([N+](=O)[O-])cc3C2)cc1O | 111%
CCCC(=O)NC(c1cccc(N(C)C)c1)c1cc(C)c2cccnc2c1O (stereo not drawn) | 55.5%
COc1cc(/C=C/C(=O)c2cc(OC)c(OC)c(OC)c2)ccc1Oc1nc(NCCO)nc(N2CCOCC2)n1 | -36.9% (active)
CS(=O)(=O)c1ccc(-n2cc(/C=C/C(=O)c3ccc(NC(=O)CO[N+](=O)[O-])cc3)c(-c3ccc(Cl)cc3)n2)cc1 | 92.9%
Cc1cc2nc3c4cc(Cl)ccc4n(CC(=O)NCCN(C)C)c3nc2cc1C | -38% (active)
Cc1cc2nc3c4cc(Cl)ccc4n(CC(=S)NCCN(C)C)c3nc2cc1C | -54.8% (active)
NS(=O)(=O)c1ccc(Nc2nc(SCC(=O)c3ccc(Cl)cc3)nc3ccccc23)cc1 | 95.2%
Clc1ccc2oc3c(NCCCN4CCOCC4)c4ccccc4nc3c2c1 | 23%
Cc1ccc(/C=C/c2nn3c(-c4ccco4)nnc3s2)cc1C | 95.7%
N=C1CC(=O)NN1C(=O)CSc1nc2sc3c(c2c(=O)n1-c1ccc(Cl)cc1)CCCC3 | 101%
O=C(NNc1nc2cc(F)ccc2n2c(CN3CC4(COC4)C3)ccc12)c1cnccn1 | 11.6%
COc1cc2nc(-c3ccc(C)cc3)cc(OCCCNCC3CCCO3)c2cc1OC (stereo not drawn) | 66.7%
CS(=O)(=O)c1ccc(-c2nc3ccccn3c2C=Nc2ccc(Cl)cc2)cc1 | 91.9%
C#Cc1nc(C2=C(C)C(=O)/C(=N/OC(C)=O)C2)cs1 | 98.1%
CSCCC(C(=O)O)N1C(=O)/C(=C/c2ccc(O)c(O)c2)SC1=S (stereo not drawn) | 93.4%
CC(=NNc1ncnc2ccccc12)c1ccc(S(C)(=O)=O)cc1 | 117%
Nc1c(C(=O)c2ccc(Br)cc2)oc2nc(-c3cnccn3)cc(-c3cccs3)c12 | 92.1%
COc1cc(-c2nc3ccc(-c4nnc(SCC(=O)Nc5ccc(C(C)=O)cc5)o4)cc3[nH]2)cc(OC)c1OC | 103%
N#Cc1nc(-c2ccccc2)oc1S(N)(=O)=O | 92.6%

Compound | growth
O=C(CN1C(=O)/C(=C/c2ccccc2)SC1=S)N1CCOCC1 | 102%
Nc1ncc(-c2ccc3ncnc(N4CCc5cc(F)c(Cl)cc54)c3c2)cc1CO | 18.8%
Cc1ccc(C(=O)Nc2cccc(C(F)(F)F)c2)cc1Nc1nc(-c2cnccn2)nc2c1cnn2C | 82.1%
Clc1ccc2c(NCCCn3ccnc3)c3oc4ccc(Cl)cc4c3nc2c1 | 60.5%
CN(C)CCCNc1c2ccc(Cl)cc2nc2c1oc1ccc(Cl)cc12 | -50.9% (active)
O=C(N/N=C/c1ccc[nH]1)c1[nH]c2ccc(Br)cc2c1-c1ccccc1 | 21.8%
C#Cc1nc(C2=C(C)/C(=N/OCc3ccccc3)CC2)cs1 | 37.6%
N#Cc1ccc(C(=O)CSc2nc(Nc3ccc(S(N)(=O)=O)cc3)c3ccccc3n2)cc1 | 114%
C=CCn1c(SCC(=O)c2ccccc2)nnc1-c1c[nH]c2ccccc12 | 107%
Cc1cc(=O)oc2cc(OCCCOc3ccc(/C=C/C(=O)Nc4ccc(Cl)cc4)cc3)ccc12 | 56.4%
O=C(c1ccc(Cl)cc1)C1[C@H](c2ccc(Cl)cc2)[C@@H](c2ccccc2)NC12C(=O)Nc1ccc(Br)cc12 (stereo partly drawn) | 28.3%
C[C@@H](Nc1c(C#N)cnc2ccc(-c3cnc(N)nc3)cc12)c1ccccc1 | 18.1%
CCN1C(=S)N(CC)C2C1NN=C1SC(c3ccccc3)=CC(=O)N12 (stereo not drawn) | 103%
CC(C)(O)c1cncc(-c2ccc3ncnc(N4CCc5cc(F)c(Cl)cc54)c3c2)c1 | 42.6%
CC(C)(C)Nc1nc2c(OCCc3ccccc3)cccn2c1-c1ccccc1Cl | -44.7% (active)
COc1ccc(/C=N/NC(=O)c2[nH]c3ccc(Br)cc3c2-c2ccccc2)s1 | 30.2%
OC1CCN(CCCOc2c3ccccc3nc3c2oc2ccc(Cl)cc23)CC1 | 21.7%
Cc1sc2c(c1C)c(=O)nc1c(-c3nc(-c4ccc(F)cc4)no3)n[nH]n12 | 102%
CC(C)(C)Nc1nc2c(OCCc3ccccc3)cccn2c1-c1cccc(F)c1 | -43.8% (active)

Tested on: PC-3 prostate
Assay: as above
Settings: 10 µM unless noted

Compound | growth
CCOC(=O)c1c(Nc2ccccc2)nn2c(N)c(C#N)c(-c3ccccc3)nc12 | 76.5%
COC(=O)c1ccc(NC(=S)N2CCc3ccc([N+](=O)[O-])cc3C2)cc1O | 98.7%
CCCC(=O)NC(c1cccc(N(C)C)c1)c1cc(C)c2cccnc2c1O (stereo not drawn) | 50.1%
COc1cc(/C=C/C(=O)c2cc(OC)c(OC)c(OC)c2)ccc1Oc1nc(NCCO)nc(N2CCOCC2)n1 | 37.7%
CS(=O)(=O)c1ccc(-n2cc(/C=C/C(=O)c3ccc(NC(=O)CO[N+](=O)[O-])cc3)c(-c3ccc(Cl)cc3)n2)cc1 | 96.2%
Cc1cc2nc3c4cc(Cl)ccc4n(CC(=O)NCCN(C)C)c3nc2cc1C | 60.8%
Cc1cc2nc3c4cc(Cl)ccc4n(CC(=S)NCCN(C)C)c3nc2cc1C | -30.1% (active)
NS(=O)(=O)c1ccc(Nc2nc(SCC(=O)c3ccc(Cl)cc3)nc3ccccc23)cc1 | 89.9%
Clc1ccc2oc3c(NCCCN4CCOCC4)c4ccccc4nc3c2c1 | 40.7%
Cc1ccc(/C=C/c2nn3c(-c4ccco4)nnc3s2)cc1C | 89.9%
N=C1CC(=O)NN1C(=O)CSc1nc2sc3c(c2c(=O)n1-c1ccc(Cl)cc1)CCCC3 | 95.6%
O=C(NNc1nc2cc(F)ccc2n2c(CN3CC4(COC4)C3)ccc12)c1cnccn1 | 38.9%
COc1cc2nc(-c3ccc(C)cc3)cc(OCCCNCC3CCCO3)c2cc1OC (stereo not drawn) | 66.3%
CS(=O)(=O)c1ccc(-c2nc3ccccn3c2C=Nc2ccc(Cl)cc2)cc1 | 57.8%
C#Cc1nc(C2=C(C)C(=O)/C(=N/OC(C)=O)C2)cs1 | 94.3%
CSCCC(C(=O)O)N1C(=O)/C(=C/c2ccc(O)c(O)c2)SC1=S (stereo not drawn) | 99.2%
CC(=NNc1ncnc2ccccc12)c1ccc(S(C)(=O)=O)cc1 | 87.9%
Nc1c(C(=O)c2ccc(Br)cc2)oc2nc(-c3cnccn3)cc(-c3cccs3)c12 | 96.3%
COc1cc(-c2nc3ccc(-c4nnc(SCC(=O)Nc5ccc(C(C)=O)cc5)o4)cc3[nH]2)cc(OC)c1OC | 93.3%
N#Cc1nc(-c2ccccc2)oc1S(N)(=O)=O | 81.4%

Compound | growth
O=C(CN1C(=O)/C(=C/c2ccccc2)SC1=S)N1CCOCC1 | 108%
Nc1ncc(-c2ccc3ncnc(N4CCc5cc(F)c(Cl)cc54)c3c2)cc1CO | 8.02% (active)
Cc1ccc(C(=O)Nc2cccc(C(F)(F)F)c2)cc1Nc1nc(-c2cnccn2)nc2c1cnn2C | 90.1%
Clc1ccc2c(NCCCn3ccnc3)c3oc4ccc(Cl)cc4c3nc2c1 | 73.8%
CN(C)CCCNc1c2ccc(Cl)cc2nc2c1oc1ccc(Cl)cc12 | -24.1% (active)
O=C(N/N=C/c1ccc[nH]1)c1[nH]c2ccc(Br)cc2c1-c1ccccc1 | 15.2%
C#Cc1nc(C2=C(C)/C(=N/OCc3ccccc3)CC2)cs1 | 82.3%
N#Cc1ccc(C(=O)CSc2nc(Nc3ccc(S(N)(=O)=O)cc3)c3ccccc3n2)cc1 | 89.4%
C=CCn1c(SCC(=O)c2ccccc2)nnc1-c1c[nH]c2ccccc12 | 89.1%
Cc1cc(=O)oc2cc(OCCCOc3ccc(/C=C/C(=O)Nc4ccc(Cl)cc4)cc3)ccc12 | 67.7%
O=C(c1ccc(Cl)cc1)C1[C@H](c2ccc(Cl)cc2)[C@@H](c2ccccc2)NC12C(=O)Nc1ccc(Br)cc12 (stereo partly drawn) | 12.8%
C[C@@H](Nc1c(C#N)cnc2ccc(-c3cnc(N)nc3)cc12)c1ccccc1 | 10%
CCN1C(=S)N(CC)C2C1NN=C1SC(c3ccccc3)=CC(=O)N12 (stereo not drawn) | 99.2%
CC(C)(O)c1cncc(-c2ccc3ncnc(N4CCc5cc(F)c(Cl)cc54)c3c2)c1 | 18.7%
CC(C)(C)Nc1nc2c(OCCc3ccccc3)cccn2c1-c1ccccc1Cl | -40% (active)
COc1ccc(/C=N/NC(=O)c2[nH]c3ccc(Br)cc3c2-c2ccccc2)s1 | 30.9%
OC1CCN(CCCOc2c3ccccc3nc3c2oc2ccc(Cl)cc23)CC1 | 8.35% (active)
Cc1sc2c(c1C)c(=O)nc1c(-c3nc(-c4ccc(F)cc4)no3)n[nH]n12 | 89.6%
CC(C)(C)Nc1nc2c(OCCc3ccccc3)cccn2c1-c1cccc(F)c1 | -4.7% (active)
